Data taken from PubChem BioAssay (Tox21).
The source made the active and inactive calls. Calls follow the shape of the dose curve; as a rule, active = well fitted curve in the direction sought with a large enough effect in the repeat runs; inconclusive = weak or mixed curves; inactive = flat fitted curve, though single readings scatter.

Test: qHTS assay to test for compound auto fluorescence at 590 nm (red) in HepG2 cells (AID 720674)
Conditions: HepG2 autofluorescence, red 540/590 nm, 1 h; series mostly up to 46 µM; fluorescence, relative to Rose Bengal: at the top concentration
In short: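 Seeding: 2,000 HepG2 cells/well, MEM/10% FBS, overnight 37 C. Dosing: compound vs DMSO. Incubation: 1 hr, 37 C, 5% CO2. Read: fluorescence 540 ex/590 em, Rose Bengal sodium as red reference.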
% is scaled to controls: 0 for no effect and ±100 for the full control effect.

Question: For O=C[C@H](O)[C@@H](O)[C@H](O)[C@H](O)CO, which outcome is on record?
Answer: The outcome was “inactive”.

Question: For CCOC(=O)c1cccc(N)c1, which “fluorescence, relative to Rose Bengal” value is on record?
Answer: Its value is -0.384% (inactive).

Question: Which “fluorescence, relative to Rose Bengal” value does the source give for CCO[Si](CCC1CCC2OC2C1)(OCC)OCC (stereo not given) here?
Answer: Its value is 0.214% [at 91.3 µM] (inactive).

Question: Which “fluorescence, relative to Rose Bengal” value does the source give for NC(=O)c1cn(Cc2c(F)cccc2F)nn1 here?
Answer: Its value is -0.208% (inactive).

Question: Which outcome does the source give for FC(F)OC(Cl)C(F)(F)F (stereo not given) here?
Answer: The outcome was “inactive”.

Question: Which “fluorescence, relative to Rose Bengal” value does the source give for CN1C(=O)N(C)C(O)C1O (stereo not given) here?
Answer: Its value is 0.122% [at 91.3 µM] (inactive).

Question: For O=C1NC(=O)[C@@]2(CCOc3ccc(F)cc32)N1, which “fluorescence, relative to Rose Bengal” value is on record?
Answer: The value was 0.797% (inactive).

Question: For CCOC(=O)c1c(C)n(C)c2ccc(O)cc12, which “fluorescence, relative to Rose Bengal” value is on record?
Answer: Its value is 0.137% (inactive).

Question: Which “fluorescence, relative to Rose Bengal” value does the source give for O=C(CCCN1CCC(O)(c2cccc(C(F)(F)F)c2)CC1)c1ccc(F)cc1 here?
Answer: Its value is -0.0709% (inactive).

Question: With CC(C)c1cc2c(cc1S(=O)(=O)O)[C@@]1(C)CCC[C@@](C)(C(=O)O)[C@@H]1CC2 as the compound, how does the “fluorescence, relative to Rose Bengal” value read?
Answer: The value was -0.305% (inactive).

Question: For CCN(Cc1ccncc1)C(=O)C(CO)c1ccccc1 (stereo not given), which “fluorescence, relative to Rose Bengal” value is on record?
Answer: The value was 0.082% (inactive).

Question: Which “fluorescence, relative to Rose Bengal” value does the source give for CC(=O)CC(C)C here?
Answer: Its value is -0.144% [at 91.3 µM] (inactive).

Question: Which “fluorescence, relative to Rose Bengal” value does the source give for CC(=O)OCC(=O)[C@@]1(O)CC[C@H]2[C@@H]3CCC4=CC(=O)CC[C@]4(C)[C@H]3C(=O)C[C@@]21C here?
Answer: Its value is -0.291% (inactive).

Question: With CC(=O)CC(C)(C)C1CCCCC1 as the compound, how does the “fluorescence, relative to Rose Bengal” value read?
Answer: The value was 0.0483% [at 91.3 µM] (inactive).

Question: For CCc1ccc(O)c(OC)c1, which “fluorescence, relative to Rose Bengal” value is on record?
Answer: The value was 0.211% [at 91.3 µM] (inactive).

Question: With Cc1cc2c(cc1S(N)(=O)=O)S(=O)(=O)CCC2 as the compound, how does the “fluorescence, relative to Rose Bengal” value read?
Answer: Its value is -0.2% [at 18.6 µM] (inactive).

Question: Which outcome does the source give for O=S(O)CO here?
Answer: The outcome was “inactive”.

Question: With CC(=O)OCC(CCn1cnc2cnc(N)nc21)COC(C)=O as the compound, how does the “fluorescence, relative to Rose Bengal” value read?
Answer: Its value is -0.265% (inactive).

Question: With Cc1c(O)cccc1O as the compound, how does the “fluorescence, relative to Rose Bengal” value read?
Answer: Its value is 0.0705% [at 95.7 µM] (inactive).

Question: For c1cnc(N2CCN(Cc3ccc4c(c3)OCO4)CC2)nc1, which “fluorescence, relative to Rose Bengal” value is on record?
Answer: Its value is 0.323% (inactive).

Question: With N=C(N)c1ccccc1 as the compound, how does the “fluorescence, relative to Rose Bengal” value read?
Answer: Its value is -0.113% [at 91.3 µM] (inactive).

Question: For N=c1nc(N2CCCCC2)cc(N)n1O, which “fluorescence, relative to Rose Bengal” value is on record?
Answer: The value was 0.14% (inactive).

Question: For OCCCC1CCCCC1, which “fluorescence, relative to Rose Bengal” value is on record?
Answer: The value was -0.0699% [at 91.3 µM] (inactive).

Question: For CC/C=C\CC/C=C/C(OCC)OCC, which “fluorescence, relative to Rose Bengal” value is on record?
Answer: The value was 0.0985% [at 91.3 µM] (inactive).

Question: With COCCCOCCCOC as the compound, how does the “fluorescence, relative to Rose Bengal” value read?
Answer: The value was 0.257% [at 91.3 µM] (inactive).
